Source: PubChem BioAssay (NMMLSC)
Only some compounds are listed: those with a hit (about 0.93% of all), similar ones and a draw of the others.
MEP2-GFP yeast = modulators of MEP2-GFP levels in yeast, primary screen, S. cerevisiae, multiplex flow cytometry, MLPCN library | S. cerevisiae MEP2-GFP strain, 3 h; 100% = DMSO control level | AID 2016, 2009 | GFP response vs DMSO, % at 10 µM | 0.51% of 330,000 active;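 active = GFP response versus DMSO above a set limit, roughly screen mean plus 3 SD, cut at about 180% in these data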;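 also: median GFP fluorescence of the barcode-gated MEP2-GFP cells per well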
CIT2 TOR yeast = modulators of CIT2-GFP expression in yeast, primary screen, S. cerevisiae, GFP fusion, multiplex flow cytometry, MLPCN library; S. cerevisiae CIT2-GFP strain, 3 h; 100 means same as DMSO wells; GFP response vs DMSO, % at 10 µM; 0.065% of 320,000 active;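 active = GFP response relative to DMSO above a set limit, near the screen mean plus 3 SD, cut at about 150% in these data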;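 also: ratio of well median GFP fluorescence to mean of DMSO wells on the plate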
RPL19A TOR yeast = RPL19A-GFP expression modulators in yeast, primary screen, cell-based, S. cerevisiae, multiplex flow cytometry, MLPCN. AID 2025, 2009. S. cerevisiae RPL19A-GFP strain, 3 h; active compounds read low. percent response vs DMSO, % at 10 µM. 0.3% of 330,000 active;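 active = percent response vs DMSO below 50%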;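 also: median channel GFP fluorescence of the barcoded RPL19A-GFP strain; ratio of sample median GFP to plate DMSO average so 100% = DMSO; lower means less RPL19A-GFP as with rapamycin TOR inhibition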
AGP1 TOR yeast = modulators of AGP1-GFP expression in yeast TOR pathway, primary screen, cell-based, multiplex flow cytometry, S. cerevisiae, MLPCN library. 3 h; GFP as percent of DMSO wells. AID 2066, 2009. 0.02% of 320,000 active. GFP response vs DMSO, % at 10 µM;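 active = GFP response relative to DMSO above a set limit, near screen average plus 3 SD, cut at about 150% in these data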;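 also: median GFP channel fluorescence of the gated AGP1 strain per well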
LAP4 TOR yeast = modulators of LAP4-GFP expression in yeast, primary screen, S. cerevisiae, multiplex flow cytometry, MLPCN library; GFP response vs DMSO, % at 10 µM; 0.34% of 320,000 active; 3 h; median GFP as percent of DMSO wells;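 active = GFP response vs DMSO above a set limit, about the screen mean plus 3 SD, cut at about 150% in these data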
LAP4-GFP pick2 = LAP4-GFP expression modulators in yeast, confirmation, cell-based, second cherry pick, flow cytometry; GFP response vs DMSO, % at 10 µM; shares compounds with LAP4 TOR yeast; 20% of 590 active; S. cerevisiae LAP4-GFP strain, 3 h;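 active = GFP signal as percent of the solvent control above about 150%, meaning raised reporter expression, limit read from the data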;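 also: ratio of well median GFP fluorescence to plate DMSO mean so 100% = DMSO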
MEP2-GFP pick2 = modulators of MEP2-GFP levels in yeast, confirmation, S. cerevisiae, flow cytometry GFP, second cherry picks. shares compounds with LAP4 TOR yeast. S. cerevisiae MEP2-GFP strain, 3 h. GFP response vs DMSO, % at 10 µM. 10% of 590 active;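 active = GFP signal above 150% of the solvent control wells, that is a rise of more than half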;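 also: median channel GFP fluorescence of all gated yeast cells per well; ratio of median GFP to plate DMSO average so 100% = DMSO level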
RPL19A GFP CP2 = RPL19A-GFP modulators in TOR pathway yeast, confirmation, cell-based, S. cerevisiae, flow cytometry, second cherry pick | shares compounds with LAP4 TOR yeast | S. cerevisiae RPL19A-GFP strain, 3 h; active compounds read low; 100% means same as DMSO wells | GFP response vs DMSO, % at 10 µM | 3% of 590 active | AID 2623, 2010;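 active = under 65% GFP response relative to DMSO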;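 also: median GFP channel fluorescence per well over the all cells gate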
CIT2-GFP pick2 = modulators of CIT2-GFP expression in yeast, confirmation, flow cytometry, second cherry pick, single plex; shares compounds with LAP4 TOR yeast; S. cerevisiae CIT2-GFP strain, 3 h; DMSO control wells read 100%; GFP response vs DMSO, % at 10 µM; 8% of 590 active; AID 2624, 2010;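 active = GFP response vs DMSO above about 150%, limit read from the data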;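 also: median green fluorescence per well over all gated yeast cells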
AGP1 GFP CP2 = AGP1-GFP expression modulators, hit retest, confirmation, cell-based, flow cytometry, S. cerevisiae, cherry pick set 2 | shares compounds with LAP4 TOR yeast | S. cerevisiae AGP1-GFP strain, 3 h | percent response vs DMSO, % at 10 µM | 590 tested, under 10 active;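 active = over 150 percent of DMSO response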;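 also: median GFP channel fluorescence over all cells without mother daughter split; sample median GFP divided by mean DMSO control so 100% equals DMSO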
Yeast autofluor = compound autofluorescence in yeast s288c, dose response, artefact control for yeast TOR pathway GFP screen, s288c strain; AID 2757, 2010; 610 tested, under 10 active; fluorescence change (kMESF span) at 33 µM; S. cerevisiae s288c, 520 nm autofluorescence, flow cytometry, 3 h; active compounds read high; zero means same as solvent-only cells; shares compounds with LAP4 TOR yeast;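 active = fluorescence span over the dose series, or activity score, above about 33, limit read from the data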
Yeast autofl DR = autofluorescence of compounds in yeast s288c, dose response, artefact control for yeast TOR pathway GFP screen, primary hits, KU SAR, s288c parental. shares compounds with LAP4 TOR yeast. S. cerevisiae s288c parental, compound autofluorescence, flow cytometry, 3 h. 110 tested, under 10 active. AID 488829, 2010. fluorescence change (span) at 33 µM;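 active = fluorescence change span, or the activity score built from it, above 25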
TORC1 bypass gr = wild-type yeast growth inhibition sparing TORC1 bypass cells, mechanism study for yeast TOR pathway GFP screen, BY4741 wild type, TORC1 bypass strain; AID 504456, 2011; shares compounds with LAP4 TOR yeast; growth rating (0-3) at 30 µM; 120 tested, under 10 active; S. cerevisiae BY4741 spot growth rating, 48-72 h; active compounds read low;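 active = growth rating at most 1 for wild type yeast while the TORC1 bypass strain still grows fully, rated 3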
Active calls of the source: *; . = no result given.

SMILES | MEP2-GFP yeast | CIT2 TOR yeast | RPL19A TOR yeast | AGP1 TOR yeast | LAP4 TOR yeast | LAP4-GFP pick2 | MEP2-GFP pick2 | RPL19A GFP CP2 | CIT2-GFP pick2 | AGP1 GFP CP2 | Yeast autofluor | others
CCN(CC)c1ccc(/C=C2\C(=O)c3ccc(C(=O)O)cc3C2=O)cc1 | 323* | 228* | 115 | 116 | 235* | 277* | 391* | 121 | 263* | 106 | 8.9
Cc1[nH][nH]c(=O)c1C(c1ccc(-c2ccc(Cl)c(Cl)c2)o1)c1c(C)[nH][nH]c1=O | 96 | 102 | 94 | 85 | 217* | . | . | . | . | . | -1.4
Cc1cc(NC(=O)c2cccc(S(=O)(=O)N3CCCCC3)c2)no1 | 104 | 90 | 100 | 104 | 105 | . | . | . | . | . | .
COc1cc(OC)c(/C=C2\C(=O)Nc3ccccc32)c(OC)c1 | 102 | 68 | 100 | 78 | 141 | . | . | . | . | . | .
Cc1ccc(S(=O)(=O)N2CCC(=O)N(CCOCc3ccc(F)cc3)CC2)cc1 | 88 | 68 | 91 | 75 | 119 | . | . | . | . | . | .
Nc1cc(Oc2cccc(Cl)c2)nc(NCc2ccccc2)n1 | . | . | . | . | . | . | . | . | . | . | . | Yeast autofl DR=0;TORC1 bypass gr=0
O=C(O)c1ccccc1SC1CC(=O)N(c2ccc3c(c2)OCO3)C1=O (stereo not given) | 89 | 85 | 100 | 101 | 151* | . | . | . | . | . | 0
COc1cc(NC(=O)c2cccc(C)c2)ccc1NC(=O)c1cc2ccccc2o1 | 113 | 101 | 107 | 99 | 91 | . | . | . | . | . | 0.1
COc1cccc(OC)c1C(=O)NC(=S)NNC(=O)[C@H]1C[C@@H]1c1ccccc1 | 92 | 90 | 98 | 85 | 87 | . | . | . | . | . | .
Cc1ccc(/C=C2/SC(=S)N(C3CCCCC3)C2=O)o1 | 92 | 88 | 93 | 81 | 158* | . | . | . | . | . | 0.2
COc1cccc(CNC(=O)C2CCC(=O)N(CC3CCCCC3)C2)c1OC (stereo not given) | 106 | 97 | 109 | 94 | 86 | . | . | . | . | . | .
Cc1ccccc1C(=O)NNC1=NCCC1 | 98 | 99 | . | 96 | 95 | . | . | . | . | . | .
